# Data: the supplement of paper PMC3334620
# In all, about 33,000 sequences were measured (“E-score (-0.5 to 0.5)”: median about -0.036, highest 2% from about 0.37 on). This excerpt belongs to a sample that is enriched for the highest values.
# Molecular target: T1, Yer064c (UniProt P40041)
# T1 sequence: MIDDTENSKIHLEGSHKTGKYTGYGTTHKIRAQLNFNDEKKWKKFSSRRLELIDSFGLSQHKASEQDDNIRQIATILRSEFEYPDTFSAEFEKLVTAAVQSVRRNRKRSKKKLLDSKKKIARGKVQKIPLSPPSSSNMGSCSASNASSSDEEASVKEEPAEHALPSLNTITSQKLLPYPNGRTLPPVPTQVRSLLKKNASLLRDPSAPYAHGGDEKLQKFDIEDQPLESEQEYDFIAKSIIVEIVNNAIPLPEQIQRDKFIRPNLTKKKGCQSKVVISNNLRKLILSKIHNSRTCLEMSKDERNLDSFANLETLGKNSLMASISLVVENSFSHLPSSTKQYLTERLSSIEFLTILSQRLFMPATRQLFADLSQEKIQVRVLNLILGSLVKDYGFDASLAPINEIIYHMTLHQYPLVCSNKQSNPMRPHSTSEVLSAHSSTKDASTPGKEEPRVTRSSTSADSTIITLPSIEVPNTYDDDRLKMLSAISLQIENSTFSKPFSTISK
# Experiment: PBM E-score (8-mer binding enrichment) (E-score (-0.5 to 0.5)); higher = stronger / more preferred TF binding
# Conditions: protein concentration: 200 nM; construct: GST-full length
# Method in brief: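 PURExpress in vitro transcription/translation supplied GST-tagged yeast transcription factors, either full-length or DNA-binding domain. Applied at about 100-200 nM to universal all-10-mer Agilent arrays double-stranded by primer extension, the bound protein was detected with fluorescent anti-GST. E-scores, modified Wilcoxon-Mann-Whitney statistics, were given by the Universal PBM Analysis Suite to ungapped eight-base words pooled with their reverse complements after masliner normalisation.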
row,Sequence,PBM E-score
1,CACTTGCG,-0.0335
2,CGATAGTA,0.032
3,CCCCTGAC,0.173
4,AGCGTTAG,-0.0809
5,ACGTAGTG,-0.132
6,ATCGAGTC,0.389
7,TGTCTTAA,-0.0134
8,AAAGTCCC,-0.235
9,AATCACAT,0.398
10,GAGTTCTA,0.0136
11,AGGACTGC,0.13
12,CGAGATTC,0.0578
13,TTGTCAAA,0.0143
14,GATTCAGA,0.389
15,CTTTAACA,-0.0802
16,AAGACTGT,0.254
17,GTGGCAAC,-0.295
18,GACTTATA,0.387
19,ATGAGTGG,0.193
20,AAGTCATA,0.46
21,AACTATAA,0.0773

row,Sequence,PBM E-score
1,AAATCACG,0.264
2,CGTGATCC,-0.251
3,CATAGTCA,0.466
4,ATGGAGTA,0.182
5,ACGGTACG,0.0345
6,GCCATTCA,-0.0419
7,GCTAATCA,0.372
8,CTTAACCA,0.197
9,CATCTCGC,0.0122
10,GCTAGTTA,0.00744
11,GAGTCTTA,0.453
12,CACTCACG,0.112
13,AAAGACTA,0.392
14,TAGAGAGA,0.0957
15,TATAGTAA,0.0693
16,GGATTCCA,0.0871
17,AGGATGAT,0.281
18,CGTCACAG,-0.031
19,CTCGAGAC,0.163
20,TACGCAGA,0.1
21,AATGATAA,0.0741

row,Sequence,PBM E-score
1,ATTGACCA,-0.0765
2,GAGAGGGC,-0.203
3,CGCCTTTA,0.0724
4,GAATCACC,0.456
5,ATTAGTTA,0.153
6,ATGAGTAC,0.415
7,ATGTCAGA,-0.0808
8,CTAGTAGA,0.0545
9,GCTAGTCA,0.448
10,TAGCTCCA,-0.0907
11,GATGATCA,0.323
12,AACTGACT,0.404
13,GTAGCATA,-0.262
14,AACGTATT,-0.12
15,AGTCATCA,0.485
16,ACATCTGG,-0.137
17,AGTGAGTA,0.355
18,ACGTCATG,0.21
19,ATTCACAG,0.078
20,CTGGTTAA,0.162
21,CTCGAGTC,0.37

row,Sequence,PBM E-score
1,ATTAGAAT,0.186
2,ATTCGTGG,0.186
3,AACTCAGA,0.164
4,CATCATAG,0.25
5,ACGCTATG,-0.064
6,TGACTCAA,0.492
7,CGACTCCG,0.332
8,ATTCAGTC,0.341
9,AGGTCATA,0.171
10,ATTCATTA,0.21
11,ACGACTTC,0.324
12,CCAAGTCA,0.317
13,AGACTAGA,0.276
14,TCAAGTCA,0.379
15,AACTATGC,-0.153
16,CGCAATCA,0.302
17,AGTCGCTG,0.303
18,TGACTGAA,0.432
